# Reference: PubChem BioAssay AID588850 (Sanford-Burnham Center for Chemical Genomics, 2011)
# The campaign covered roughly 360,000 compounds. About 3,100 (0.86%) were called active.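 Rule for the calls: active = at least 50% inhibition at 5 µM, scaled per plate between neutral and stimulator controls; inactive = the rest.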 Only a selection was taken, and actives are over-represented in it overall.
# Test: NF-kB reporter blockers in CF airway cells – cell-based, GFP fluorescence, uHTS, primary screen (AID 588850);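 note: PAF is a Pseudomonas aeruginosa culture filtrate used as stimulus; plate controls were PAF-stimulated DMSO wells for no effect and unstimulated DMSO wells for full effect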
# Settings: KKLEB NF-kB-GFP reporter, PAF-induced, GFP fluorescence overnight; at 5 µM; hits give high values
row,Compound,inhibition
1,CCOc1ccc(CCN2C(=S)N([C@@H](CC(C)C)CN3CCC[C@@H]3CN3C(=S)NC[C@@H]3Cc3ccc(O)cc3)C[C@@H]2Cc2ccc(O)cc2)cc1,40.9% (inactive)
2,CN1CCN(c2cc(=O)n(-c3ccc(Cl)cc3)c(=O)[nH]2)CC1,16.6% (inactive)
3,COc1cccc(NCCC(=O)c2cccc([N+](=O)[O-])c2)c1,-10.5% (inactive)
4,O=C(CSc1nc(C2CC2)nc2ccccc12)Nc1ccc2c(c1)OCCO2,42.7% (inactive)
5,Cc1cccc(C)c1NC(=O)C(Cl)C(=O)c1ccccc1 (stereo not given),-23.4% (inactive)
6,CC1(C)O[C@@H]2[C@H](O1)[C@@H](CO)O[C@H]2n1c(N2CCCCC2)nc2c(N)ncnc21,7.1% (inactive)
7,Oc1c(C(c2cccs2)N2CCN(c3ccc(F)cc3)CC2)sc2ncnn12 (stereo not given),17.4% (inactive)
8,COc1cc(NC(=O)c2[nH]cnc2C(N)=O)cc(C(=O)Nc2cccc(C(F)(F)F)c2)c1,53.2% (active)
9,O=C1c2ccccc2NC(c2ccccc2O)N1NS(=O)(=O)c1ccccc1 (stereo not given),-6.3% (inactive)
10,CCOC(=O)C(=Cc1ccccc1OC)C(=O)OCC,26.4% (inactive)
11,CCCCOc1ccc(C(=O)NCC(=O)OCC(=O)c2c(N)n(C)c(=O)n(C)c2=O)cc1,14.9% (inactive)
12,CN(CC(=O)Nc1ccc(Cl)c(C(F)(F)F)c1)C(=O)CCC(=O)c1ccccc1,-0.4% (inactive)
13,COc1ccc(CNC(=O)C[C@H]2C[C@H](C(=O)N3CCOCC3)[C@@]3(CCC4CCCC4)c4[nH]c5ccc(Cl)cc5c4CCN3C2=O)cc1OC,8.2% (inactive)
14,CC(C)OC(=O)c1sc2nc3c(cc2c1N)C(=O)CCC3,-15% (inactive)
15,O=C(CCc1ccccc1Cl)Nc1ccc(S(=O)(=O)Nc2nccs2)cc1,8.7% (inactive)
16,O=C1C=C(NS(=O)(=O)c2ccccc2)C(=O)c2ccccc21,72% (active)
17,CC(C)(C)OC(=O)NCCCCCC(=O)N/N=C/c1coc2ccccc2c1=O,4.1% (inactive)
18,COc1cc(C(=O)N/C(=C\c2cn(C)c3ccccc23)C(=O)N2CCOCC2)cc(OC)c1OC,-23.4% (inactive)
19,CCCCn1c(N)c(N(CC(C)C)C(=O)c2ccc(Br)o2)c(=O)[nH]c1=O,-29% (inactive)
20,Cc1ccc(S(=O)(=O)N/N=C(\c2ccccc2)C2CC2)cc1,14.8% (inactive)
21,Cc1cc2nc(-c3ccco3)c(Cc3cccc(F)c3)n2c(C)c1Br,62.5% (active)
22,CCOC(=O)C1=CC[C@@H](c2ccccc2)N(S(=O)(=O)c2ccc(C)cc2)[C@H]1c1ccc(CC)cc1,11.8% (inactive)

row,Compound,inhibition
1,O=C1OC(Oc2ccc(Br)cc2)(c2ccccc2)c2ccccc21 (stereo not given),50.3% (active)
2,O=C(CSc1nnc(-c2ccoc2)o1)N1CCOCC1,-7.3% (inactive)
3,Cc1cc(OC(=O)c2ccccc2)c([N+](=O)[O-])c(=O)[nH]1,4.2% (inactive)
4,Cc1ccc(C2=CSC3=NS(=O)(=O)CCN23)cc1C,6.1% (inactive)
5,O=C(CSCc1ccccc1)Nc1ccccc1,-2.5% (inactive)
6,Cc1ccc(-c2csc(NC3OC(=O)c4ccccc43)n2)cc1 (stereo not given),81.3% (active)
7,Cc1[nH]c(=O)c(C(=O)/C=C/c2ccccc2)c2c1CCCC2,51.1% (active)
8,CN(C)S(=O)(=O)N1CCN(c2ccc([N+](=O)[O-])cc2)CC1,8.2% (inactive)
9,CCOc1ccc(C(C)=O)cc1CSc1nnc(-c2ccncc2)n1CCOC,-0.6% (inactive)
10,C=C1C(=O)[C@]23C[C@H]1CCC2[C@@]1(C)C(C[C@@H]3O)[C@](C)(C(=O)O)CC[C@@H]1O (stereo not given in full),82.6% (active)
11,O=C1CCC(Cc2ccccc2)N1 (stereo not given),11.2% (inactive)
12,Nc1c(-c2ccc(F)cc2)cnn1C1CCS(=O)(=O)C1 (stereo not given),-5.8% (inactive)
13,Cc1ccc(CC(=O)Nc2ccc(OC(F)F)c(Cl)c2)cc1C,2.1% (inactive)
14,Cc1c(C)c2ccc(OCC(=O)N3CCN(c4cccc(Cl)c4)CC3)cc2oc1=O,63.5% (active)
15,CCn1c(SCC(=O)NC2CC2)nnc1-c1ccccc1OC,-0.4% (inactive)
16,CCN(CC(=O)NCc1cccs1)C(=O)/C=C/c1ccc(C)cc1,-8.4% (inactive)
17,CCCN(CCC)C(=S)Nc1cc(C(=O)OC)ccc1C(=O)OC,10.8% (inactive)
18,OC[C@@H]1CN(Cc2ccc(Cl)cc2)C[C@H](n2cnc3c(NCc4ccncc4)ncnc32)O1,-7.1% (inactive)
19,COc1cccc(-c2nn(-c3ccccc3)cc2/C=C(\C#N)C(=O)NCCCn2ccnc2)c1,-21.2% (inactive)
20,Cc1ccc(C(O)c2ncc(-c3ccccc3F)[nH]2)cc1F (stereo not given),-1.5% (inactive)
21,COCCCNC(=O)c1ccc(-c2c(C)noc2C)c2ccoc12,-59% (inactive)
22,NC(=O)CSc1nnc(-c2cccc(S(=O)(=O)N3CCOCC3)c2)o1,-5.1% (inactive)

row,Compound,inhibition
1,CC(CN1CCCCC1)OC(=O)c1ccccc1Cl (stereo not given),-7.9% (inactive)
2,Cc1ccc(C2(C)NC(=O)N(CC(=O)Nc3ccccc3C(=O)N3CCCCC3)C2=O)cc1 (stereo not given),-4.5% (inactive)
3,COc1ccc(NC(=S)SC)cc1OC,59.7% (active)
4,Cc1sc2nc(CC(N)=O)[nH]c(=O)c2c1-c1ccccc1,-3.2% (inactive)
5,Cc1ccc(-c2csc(NC(=O)C3=COCCO3)n2)cc1C,-43.3% (inactive)
6,O=C(NCc1nnc(SCC(=O)N2CCC(Cc3ccccc3)CC2)o1)c1ccco1,13.2% (inactive)
7,Cc1ccccc1N1C(=O)C(Oc2ccc(Cl)cc2)C1CNCC1CCCO1 (stereo not given),-17.5% (inactive)
8,CC(C)c1ccc(CC(=O)N2CCC2(C)C(=O)NS(=O)(=O)c2ccc(C(C)(C)C)cc2)cc1 (stereo not given),3.4% (inactive)
9,O=C(O)C1CCCN1C1=NS(=O)(=O)c2ccccc21 (stereo not given),9.4% (inactive)
10,C/C(=N/NC(=O)C1COc2ccccc2O1)c1ccco1 (stereo not given),17.3% (inactive)
11,CC(C)n1cnc2c(Nc3cccc(Cl)c3)nc(N(CCO)CCCO)nc21,72.6% (active)
12,CCN(CC(=O)Nc1cc(Cl)ccc1C)C(=O)CSCc1ccc(C)cc1,-25.2% (inactive)
13,COc1ccc(CNc2ncnc3ccccc23)cc1,51.6% (active)
14,CCOC(=O)c1c(C)[nH]c(C)c1C(=O)COC(=O)/C=C/c1cccc([N+](=O)[O-])c1,-19.4% (inactive)
15,COCCN(C(=O)CCC(=O)Nc1nccs1)C(C(=O)NCCC(C)C)c1ccc(F)cc1 (stereo not given),-16.8% (inactive)
16,CC(C)(C)C1CCC(C(=O)NCC(c2cccs2)N2CCOCC2)CC1 (stereo not given),21.5% (inactive)
17,O=C(CCl)N(Cc1cccc([N+](=O)[O-])c1)c1cccc(Cl)c1,90.5% (active)
18,C=CCNC(=O)c1ccc2c3n(nc2c1)-c1ccc(C)cc1CO3,-75.6% (inactive)
19,O=C(NCCCN1CCN(c2ccc(F)cc2)CC1)Nc1ccc([N+](=O)[O-])cc1,-19.1% (inactive)
20,Cc1cccc(CN2CCC(CNC(=O)Nc3ccc(F)c(Cl)c3)CC2)c1,-7.6% (inactive)
21,Cc1cccc2sc(N(CCCN(C)C)C(=O)CCS(=O)(=O)c3ccccc3)nc12,85.7% (active)
